Measured values: PubChem BioAssay AID624330 (Southern Research Specialized Biocontainment Screening …, 2012)
Hit rate of the full screen: of about 340,000 compounds, about 2,100 (0.62%) were called active.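 Rule for the calls: active = first-screen hits whose inhibition reached a set limit at any dose in the follow-up dose series; inconclusive = inhibition above the set first-screen limit but never retested; inactive = the rest.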 These entries were drawn from the full list. Measured potencies and affinities stand elsewhere.

Target: Rac GTPase-activating protein 1 (Homo sapiens) (UniProt Q9H0H5)
Assay: MgcRacGAP GTPase-activating activity inhibitors, confirmation, biochemical, ADP Hunter fluorescence, primary and confirmatory (AID 624330);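 note: fluorescence reports GDP produced by GAP-driven GTP hydrolysis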
Details: MgcRacGAP-stimulated Rac1 GTP hydrolysis, at 30 µM, active compounds read high, GST-tagged Rac1 F28L mutant substrate

Rac GTPase-activating protein 1 (Homo sapiens), sequence (Q9H0H5 whole entry, looked up): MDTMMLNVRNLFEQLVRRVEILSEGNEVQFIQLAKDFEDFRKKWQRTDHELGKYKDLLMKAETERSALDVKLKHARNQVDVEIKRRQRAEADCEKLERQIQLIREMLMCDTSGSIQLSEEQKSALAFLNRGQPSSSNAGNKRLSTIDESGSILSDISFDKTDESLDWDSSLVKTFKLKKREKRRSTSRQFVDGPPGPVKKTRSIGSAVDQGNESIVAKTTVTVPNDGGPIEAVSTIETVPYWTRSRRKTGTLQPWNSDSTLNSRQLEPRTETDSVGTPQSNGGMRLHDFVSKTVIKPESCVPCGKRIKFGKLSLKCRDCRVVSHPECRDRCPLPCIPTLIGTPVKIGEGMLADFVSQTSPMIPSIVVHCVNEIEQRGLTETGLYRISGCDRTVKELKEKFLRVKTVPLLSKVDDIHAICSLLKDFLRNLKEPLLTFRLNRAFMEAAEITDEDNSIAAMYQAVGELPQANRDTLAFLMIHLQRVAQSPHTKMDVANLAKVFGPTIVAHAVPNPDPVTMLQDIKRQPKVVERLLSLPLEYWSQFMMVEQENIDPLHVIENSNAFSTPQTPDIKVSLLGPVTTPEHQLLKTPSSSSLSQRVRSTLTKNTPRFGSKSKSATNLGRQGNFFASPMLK

inhibition, inactive:
CC1CCN(Cc2cc(=O)oc3ccc(C(C)C)cc23)CC1 5.26%, O=S(=O)(N/N=C1\CC(c2ccccc2)Oc2ccccc21)c1ccccc1 (stereo not drawn) -7.41%, COc1ccccc1CNC1CCN(Cc2ccccc2)CC1 -3.78%, Fc1ccc(CNC2CCN(Cc3ccccc3)CC2)cc1 -1.76%, Oc1ccc(/C=N/Nc2ccccc2)cc1 12.9%, C/C(=N\Nc1nc2ccccc2nc1C)c1ccccc1O -0.02%, COc1ccc(O)c(/C=N/Nc2nc(C)cc(-c3ccccc3)n2)c1 3.11%, COc1ccc(/C=N/Nc2nc(C)cc(-c3ccccc3)n2)cc1OC 11.1%, Cc1cc(-c2ccccc2)nc(N/N=C/c2ccccc2)n1 4.11%, Cc1cc(-c2ccccc2)nc(N/N=C/c2ccccc2F)n1 2.38%, Cc1cc(-c2ccccc2)nc(N/N=C/c2ccc([N+](=O)[O-])cc2)n1 6.88%, Cc1cc(-c2ccccc2)nc(N/N=C/c2cccnc2)n1 3.86%, CCOC(=O)CN1C(=O)S/C(=C/c2ccc(C)o2)C1=O 13.6%, O=C(CN(CC1CCCO1)C(=O)CCC(=O)Nc1nccs1)NCC1CCCO1 (stereo not drawn) -9.34%, O=C1CCc2cc(S(=O)(=O)Nc3cccc(F)c3)cc3c2N1CC3 4.84%, O=C(NCC(c1cccs1)N1CCOCC1)c1cc(S(=O)(=O)N2CCOCC2)c(Cl)cc1Cl (stereo not drawn) 2.31%, Cc1occc1-c1nnc(SCCCC(=O)c2ccc(F)cc2)n1C 14.1%, NNC(=S)NCCc1ccccc1 6.19%, CC(C(=O)Nc1ccccc1)N1CCN(c2ccccn2)CC1 (stereo not drawn) 7.75%, CC(C(=O)N1CCc2ccccc21)N1CCN(c2ccccn2)CC1 (stereo not drawn) 6.14%, O=C(CNC(=O)Cc1ccccc1)NCc1cccc(C(F)(F)F)c1 1.1%, CCN(Cc1ccncc1)C(=O)c1cccs1 -1.7%, O=C(CC1CCCC1)N1CCCC(Nc2cccc(F)c2)C1 (stereo not drawn) 7.36%, CC1CC(C)CN(C(=O)Cn2c(=O)n(CCCC(=O)NCc3ccco3)c(=O)c3sccc32)C1 (stereo not drawn) 9.26%, CCOc1cc2c(cc1OCC)C(c1ccccc1)N(c1ccccc1)C(=O)C2 (stereo not drawn) 1.91%, Cn1c(/C=C/c2ccccc2)nc2ccccc2c1=O 5.36%, CCn1c(/C=C/c2ccc(F)cc2)nc2ccccc2c1=O 8.84%, O=c1c2ccccc2nc(N/N=C/c2ccc(O)cc2)n1O 18.1%, O=c1c2ccccc2nc(/C=C/c2ccc(O)cc2)n1CCc1ccccc1 4.64%, COc1ccccc1-n1c(SCC(=O)N2CCOCC2)nc2ccccc2c1=O -0.91%, CCn1c(/C=C/c2ccccc2)nc2ccccc2c1=O 10.4%, C=CCn1c(C)nc2ccccc2c1=O 2.89%, CCN(CC)C(=O)CSc1nc2ccccc2c(=O)n1-c1ccccc1OC -9.96%, O=C(CSc1nncn1-c1ccccc1)Nc1ccccc1F 3.06%, COc1ccccc1/C=C/C(=O)OCC(=O)N1CCN(S(=O)(=O)c2ccc(C)cc2C)CC1 6.05%, CC(OC(=O)c1ccc(Cl)nc1)C(=O)Nc1ccc(S(=O)(=O)N2CCCC2)cc1 (stereo not drawn) 4.67%, C[C@@]12C(=O)N(CC3CC3)CC(=O)N1[C@H](C1CC1)[C@@H]1C(=O)N(c3ccccc3)C(=O)[C@@H]12 7.67%, Cc1cc(C)n2c(SCC(=O)NCc3ccc4c(c3)OCO4)nnc2n1 11.5%, CSCCC(NC(=O)c1ccccc1Br)C(=O)N1CCN(C/C=C/c2ccccc2)CC1 (stereo not drawn) 9.7%, COc1ccc(Cl)cc1NS(=O)(=O)N1CCOCC1 6.51%, COc1ccc(/C=N\NC(=O)C2=NNC(=O)C2C)cc1 (stereo not drawn) 13.9%, CC1C(=O)NN=C1C(=O)N/N=C/c1ccco1 (stereo not drawn) 14.2%, COc1cc(OC)c(OC)cc1/C=N/NC(=O)CC1C(=O)NN=C1C (stereo not drawn) 4.43%, CC1C(=O)NN=C1C(=O)N/N=C/c1cccs1 (stereo not drawn) 17.2%, COc1ccc(OC)c(/C=N/NC(=O)CC2C(=O)NN=C2C)c1 (stereo not drawn) 3.85%, CC1C(=O)NN=C1C(=O)N/N=C\C(Br)=C\c1ccccc1 (stereo not drawn) 20.2%, CCOC(=O)C1C(=O)NC(C(=O)OCC)(C(=O)OCC)C1C(C)CC (stereo not drawn) 6.57%, CC1CCCC(NC(=O)COC(=O)/C=C/c2ccco2)C1C (stereo not drawn) 2.8%, CNCCCOc1cccc(OC(C)C)c1 16.9%, CCc1ccccc1N(C(=O)c1ccco1)C(C(=O)NC1CCCC1)c1cccnc1 (stereo not drawn) 4.45%, CN(CC(=O)NCC1CCCO1)S(=O)(=O)c1ccc(Br)cc1 (stereo not drawn) 7.12%, C/C(N)=C(/C#N)C(=O)COC(=O)C1CCN(S(=O)(=O)c2cccs2)CC1 -1.72%, CC(=O)Nc1ccc(C(=O)N2CCc3cc4c(cc3C2C)OCCCO4)cc1 (stereo not drawn) 1.24%, COC(=O)C[C@H]1C[C@@H]2c3cc(NC(=O)Nc4ccc(F)cc4)ccc3O[C@@H]2[C@@H](CO)O1 7.07%, O=c1ccc(=O)n(-c2ccccc2)[nH]1 2.41%, O=c1[nH]n(-c2ccccc2)c(=O)c2ccccc12 -1.66%, O=C(O)CSCC(=O)Nc1ccc(C(=O)O)cc1 7.72%, COc1cc(CNCCO)ccc1OCCc1ccccc1 5.16%, COc1cccc(Nc2ccccc2C(=O)O)c1 7.48%, O=C(O)c1ccccc1Nc1ccccc1C(=O)O 2%, CC(Oc1ccccc1)C(=O)Nc1cccc(F)c1 (stereo not drawn) 3.1%, Cc1cc(N)cc(C)c1-c1c(Br)cc(N)cc1Br 10.2%, Cc1cc(C)cc(N)c1 6.83%, O=C(CCC(=O)OCc1cccc([N+](=O)[O-])c1)Nc1ccccc1Cl 2.82%, COc1ccc(C(=O)NCCc2nnc3ccc(SCC(=O)NCc4ccc(F)cc4)nn23)cc1 -0.6%, Cc1onc(-c2ccccc2Cl)c1C(=O)NNC(=O)c1nn(C)cc1Cl 1.82%, O=C(c1cc(COc2ccc(F)c(F)c2)on1)N1CCN(C/C=C/c2ccccc2)CC1 -6.39%, Nc1nc(N)c2cc(Sc3cccc(C(F)(F)F)c3)ccc2n1 5.58%, Nc1nc(N)c2cc(Sc3ccc(Cl)cc3)ccc2n1 11.7%, Cc1nc(Cc2nnc(SCC(=O)N3CCN(c4ccc(F)cc4)CC3)o2)cs1 0.95%, Cc1nc(Cc2nnc(SCC(=O)N3CCN(c4ccccc4)CC3)o2)cs1 5.08%, CC(C)(C)C(=O)Nc1nc(=S)ss1 11.6%, CC(=O)Nc1nc(=S)ss1 12.7%
